# Laboratory results from PubChem BioAssay (NCI).
# About 79,000 compounds went through this panel and 15% of them were active in at least one assay; those are over-represented in the sample as a whole. Active and inactive are the calls of the source. Cut-off read from the data, not from the text of the source: active = growth inhibition above about 70%; inactive = the rest.
# Assay: NCI Yeast Anticancer Drug Screen. Data for the rad18 strain (AID 177)
# Settings: S. cerevisiae rad18 mutant growth inhibition; at 33.0 µM; active compounds read high
# Summary of the method: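 Screen uses a yeast strain with a defined lesion in DNA damage repair; compound effect is read as loss of growth compared to untreated vehicle cultures.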
row,Compound,growth inhibition
1,O=C1/C(=C/c2ccccc2)CCCC1CN1CCCCC1 (configuration not stated),83% (active)
2,C#CCN(Cc1ccc2nc(N)[nH]c(=O)c2c1)c1ccc(C(=O)NC(CCC(=O)O)C(=O)O)cc1 (configuration not stated),33% (inactive)
3,O=C(O)CNC(=S)Nc1ccccc1,53% (inactive)
4,N/C(=N/N=C/c1cc(Br)cc(Br)c1O)NO,94% (active)
5,C[Si](C)(C)/C=C/CCNC(C#N)c1ccccc1 (configuration not stated),23% (inactive)
6,CCCCCCCCCCCCCCCCOP(=O)(O)OCC(N)C(=O)O (configuration not stated),97% (active)
7,CC1=C(C(=O)NCc2ccccc2)C(c2ccccc2)C(C(=O)NCc2ccccc2)=C(C)N1,60% (inactive)
8,O=[N+]([O-])c1cc(S(=O)(=O)Nc2ccccc2)ccc1Nc1ccccc1,91% (active)
9,COc1cc2ccnc(-c3c4ccccc4c(N)c4c(OC)c(OC)ccc34)c2cc1OC,31% (inactive)
10,CCOC(=O)C1=C(C)NC(C)=C(C(=O)OCCNC(=O)c2ccc(N=[N+]=[N-])cc2)C1c1ccccc1C(F)(F)F (configuration not stated),8% (inactive)
11,Cc1cc(C)c(NC(=S)NC(=O)c2ccccc2)cc1C,-41% (inactive)
12,CNCCCNc1c2ccccc2nc2cccc([N+](=O)[O-])c12,95% (active)
13,COc1c(O)c(C=O)c(Br)c(C=O)c1O,24% (inactive)
14,Cc1c(C)c(C)c(CSC(=N)N)c(C)c1C,58% (inactive)
15,O=C(CSC(=S)N1CCCCC1)Nc1nc2c(s1)CCCC2,23% (inactive)
16,CNC(=O)OCc1c(COC(=O)NC)c(-c2ccc(Cl)cc2)n2c1CCC2,-42% (inactive)
17,CC(=O)OC1CC2C(C)(C)C(=O)C=C[C@]2(C)C2CCC3(C)C(=CCC3[C@H](CO)C[C@H](O)C(=O)C(C)(C)O)[C@]12C (some centres not stated),3% (inactive)
